Data taken from PubChem BioAssay (NCATS).
Inconclusive results are not listed. Where a call stands in place of a potency, no number is given. Values without a mark were called inactive. Activity calls are given as the source filed them. Calls come from the whole dose curve; as a rule, active = well fitted curve in the direction sought with a large enough effect; inconclusive = small, poorly fitted or top-dose-only effect, or another doubt; inactive = no such curve, though single readings can be large; an effect the other way counts as inactive or inconclusive.

Key:
C33A = assay: Primary qHTS to identify gynecologic anti-cancer compounds using libraries of approved drugs and bioactive compounds (AID 1345084); conditions: Gynecologic cancer cell panel viability, ATPlite luminescence, 48 h; series mostly up to 57.5 µM; note: nearly all actives have a fitted effect of over 55% in size
Summary of the method: (§1)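 Cells, 1,000 per well, were allowed to settle for 16 h at 37 C before compound addition. Five concentrations were tested for 48 h, and viability was read by ATPlite luminescence after 15 min at room temperature.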

Es-2 = assay: as above; conditions: Gynecologic cancer cell panel viability, ATPlite luminescence, 48 h; series mostly up to 57.5 µM
Summary of the method: as §1

HeLa = assay: as above; conditions: Gynecologic cancer cell panel viability, ATPlite luminescence, 48 h; series mostly up to 57.5 µM
Summary of the method: as §1

Hek293T = assay: as above; conditions: Gynecologic cancer cell panel viability, ATPlite luminescence, 48 h, control line for the selectivity index; series mostly up to 57.5 µM
Summary of the method: as §1

JEG-3 = assay: as above; conditions: Gynecologic cancer cell panel viability, ATPlite luminescence, 48 h; series mostly up to 57.5 µM
Summary of the method: as §1

OV90 = assay: as above; conditions: Gynecologic cancer cell panel viability, ATPlite luminescence, 48 h; series mostly up to 57.5 µM
Summary of the method: as §1

PA-1 = assay: as above; conditions: Gynecologic cancer cell panel viability, ATPlite luminescence, 48 h; series mostly up to 57.5 µM
Summary of the method: as §1

SKOV3 = assay: as above; conditions: Gynecologic cancer cell panel viability, ATPlite luminescence, 48 h; series mostly up to 57.5 µM
Summary of the method: as §1

Tov-21-G = assay: as above; conditions: Gynecologic cancer cell panel viability, ATPlite luminescence, 48 h; series mostly up to 57.5 µM
Summary of the method: as §1

Tov112D = assay: as above; conditions: Gynecologic cancer cell panel viability, ATPlite luminescence, 48 h; series mostly up to 57.5 µM
Summary of the method: as §1

CASKI = assay: as above; conditions: Gynecologic cancer cell panel viability, ATPlite luminescence, 48 h; series mostly up to 57.5 µM
Summary of the method: as §1

[1] = qHTS assay to identify inhibitors of the type 1 interferon - major histocompatibility complex class I in skeletal muscle: Counter screen cell viability and HiBit confirmation (AID 1347412); conditions: iHSKM muscle cells + IFN-b, HiBiT or CellTiter-Glo, 24 h; note: nearly all actives have a fitted effect of over 60% in size
Summary of the method: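 CRISPR HLA-B*08:01-HiBit immortalized human myoblasts (C25cl48) stimulated with 4 ng/ml IFN-beta and compounds (12-point 1:3, top 46 uM final) for 24 h at 37 C. Duplicate plates read by HiBit lytic luminescence or CellTiter Glo ATP.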
Potency is the fitted concentration of half-maximal effect.

Cc1nc(N2CCN(C(=O)c3ccco3)CC2)c2c3c(sc2n1)CCCC3
Potency (C33A): inactive | Potency (Es-2): inactive | Potency (HeLa): inactive | Potency (Hek293T): inactive | Potency (JEG-3): inactive | Potency (OV90): inactive | Potency (PA-1): inactive | Potency (SKOV3): inactive | Potency (Tov-21-G): inactive | Potency (Tov112D): inactive

COc1cc(C(N)=O)nc(-c2ccccn2)c1O
Potency (C33A): inactive | Potency (Es-2): inactive | Potency (HeLa): inactive | Potency (Hek293T): inactive | Potency (JEG-3): inactive | Potency (OV90): inactive | Potency (PA-1): inactive | Potency (SKOV3): inactive | Potency (Tov-21-G): inactive | Potency (Tov112D): inactive

CCC1C(=O)N(C)c2cnc(Nc3ccc(C(=O)NC4CCN(C)CC4)cc3OC)nc2N1C1CCCC1 (stereo not given)
Potency (C33A): 20 µM (active) | Potency (CASKI): 3.98 µM (active) | Potency (JEG-3): 28.2 µM (active) | Potency (PA-1): 1.78 µM (active) | Potency (SKOV3): 6.31 µM (active)

COc1ccccc1S(=O)(=O)Nc1ccc2c(c1)CN(C)C(=O)N2
Potency (C33A): inactive | Potency (CASKI): inactive | Potency (Hek293T): inactive | Potency (JEG-3): inactive | Potency (OV90): inactive | Potency (PA-1): inactive | Potency (Tov112D): inactive

Cn1c(CO)c(-c2ccccc2)c2cc([N+](=O)[O-])ccc21
Potency (C33A): inactive | Potency (CASKI): inactive | Potency (Es-2): inactive | Potency (Hek293T): inactive | Potency (JEG-3): inactive | Potency (OV90): inactive | Potency (PA-1): inactive | Potency (Tov-21-G): inactive | Potency (Tov112D): inactive

CN1CCN(C2CCN(C(=O)Nc3cc(Oc4ccc(NC(=O)C5(C(=O)Nc6ccc(F)cc6)CC5)c(F)c4)ccn3)CC2)CC1
Potency (C33A): inactive | Potency (CASKI): inactive | Potency (HeLa): inactive | Potency (Hek293T): inactive | Potency (Tov112D): inactive | Potency ([1]; HiBiT): 4.97 µM (active) | Potency ([1]; Viability): 14 µM (active)

COc1cc2c(cc1-c1c(C)noc1C)ncc1[nH]c(=O)n(C(C)c3ccccn3)c12 (stereo not given)
Potency (C33A): inactive | Potency (CASKI): inactive | Potency (Hek293T): inactive | Potency (JEG-3): inactive | Potency (SKOV3): 12.6 µM (active) | Potency (Tov112D): inactive

O=C(NCCCn1ccnc1)c1cc(-c2ccco2)on1
Potency (C33A): inactive | Potency (CASKI): inactive | Potency (HeLa): inactive | Potency (Hek293T): inactive | Potency (JEG-3): inactive | Potency (OV90): inactive | Potency (SKOV3): inactive | Potency (Tov112D): inactive

COc1cc2ncnc(Oc3ccc(CC(=O)Nc4cnn(C(C)C)c4)cc3)c2cc1OC
Potency (C33A): inactive | Potency (Es-2): inactive | Potency (HeLa): inactive | Potency (Hek293T): inactive | Potency (JEG-3): inactive | Potency (OV90): inactive | Potency (PA-1): inactive | Potency (SKOV3): inactive | Potency (Tov-21-G): inactive | Potency (Tov112D): inactive

CC(C)S(=O)(=O)Nc1ccc(F)c(C(=O)c2c[nH]c3ncc(-c4cccnc4)cc23)c1F
Potency (C33A): inactive | Potency (CASKI): inactive | Potency (Hek293T): inactive | Potency (JEG-3): inactive | Potency (SKOV3): 25.1 µM (active) | Potency (Tov112D): inactive

C=C1C(=O)O[C@@H]2/C=C(\CO)CC/C=C(/C=O)C[C@H](O)[C@@H]12
Potency (C33A): inactive | Potency (CASKI): inactive | Potency (HeLa): inactive | Potency (JEG-3): inactive | Potency (OV90): inactive | Potency (Tov-21-G): 28.2 µM (active) | Potency (Tov112D): inactive

C/C1=C/CCC2=CC(OC2=O)C(C)(C)/C=C/C1=O (stereo not given)
Potency (C33A): 10 µM (active) | Potency (CASKI): 6.31 µM (active) | Potency (Es-2): 8.91 µM (active) | Potency (Hek293T): 12.6 µM (active) | Potency (PA-1): 8.91 µM (active) | Potency (SKOV3): 12.6 µM (active) | Potency (Tov-21-G): 8.91 µM (active) | Potency (Tov112D): 20 µM (active)

CCn1c2ccccc2c2cc(Nc3ccnc(NCCCN4CCOCC4)n3)ccc21
Potency (C33A): inactive | Potency (CASKI): inactive | Potency (HeLa): inactive | Potency (Tov-21-G): inactive | Potency (Tov112D): inactive

O=c1cc(N2CCOCC2)nc2c3ccccc3ccn12
Potency (C33A): inactive | Potency (Es-2): inactive | Potency (HeLa): inactive | Potency (Hek293T): inactive | Potency (JEG-3): inactive | Potency (OV90): inactive | Potency (PA-1): inactive | Potency (Tov-21-G): inactive | Potency (Tov112D): inactive

CC(C)c1ccc(-c2cc(=O)c3ccccc3o2)cc1
Potency (C33A): 11.2 µM (active) | Potency (CASKI): inactive | Potency (JEG-3): 8.91 µM (active)

Cc1[nH]c(/C=C2\C(=O)Nc3ccc(F)cc32)c(C)c1C(=O)NCCN1CCCC1
Potency (C33A): inactive | Potency (CASKI): inactive | Potency (Es-2): inactive | Potency (Hek293T): inactive | Potency (JEG-3): inactive | Potency (OV90): inactive | Potency (SKOV3): 15.8 µM (active) | Potency (Tov112D): inactive | activity change, negative = inhibition ([1]; Viability, at 45.9 µM (top of the series)): -1.6%

C/C=C(/C)C(=O)O[C@H]1[C@H](OC(=O)/C(C)=C\C)[C@@]23C(CC1(C)C)[C@]1(CCC4[C@@]5(C)CC[C@H](O[C@@H]6O[C@H](C(=O)O)[C@@H](O)[C@H](O[C@@H]7O[C@H](CO)[C@H](O)[C@H](O)[C@H]7O[C@@H]7O[C@@H](C)[C@H](O)[C@@H](O)[C@H]7O[C@@H]7OC[C@@H](O)[C@H](O)[C@H]7O)[C@H]6O[C@@H]6O[C@H](CO)[C@H](O)[C@H](O)[C@H]6O)C(C)(C)C5CC[C@@]4(C)[C@]1(C)C[C@H]2O)O[C@H]3O (stereo not given in full)
activity change, negative = cytotoxicity (C33A): -26.4% [at 6.55 µM] | activity change, negative = cytotoxicity (CASKI): -8.52% [at 6.55 µM] | activity change, negative = cytotoxicity (Es-2): 0.581% [at 6.55 µM] | activity change, negative = cytotoxicity (HeLa): 16.8% [at 6.55 µM] | activity change, negative = cytotoxicity (Tov112D): -22.5% [at 6.55 µM]

CN(c1ccc(NC(=O)Nc2ccccc2)cc1)S(=O)(=O)c1cnn(-c2ccc(F)cc2)c1
Potency (C33A): inactive | Potency (CASKI): inactive | Potency (Es-2): inactive | Potency (JEG-3): inactive | Potency (OV90): inactive | Potency (PA-1): inactive | Potency (Tov-21-G): inactive | Potency (Tov112D): inactive

O=C(c1c(F)ccc(NS(=O)(=O)N2CC[C@@H](F)C2)c1F)c1c[nH]c2ncc(-c3cnc(C4CC4)nc3)cc12
Potency (C33A): inactive | Potency (CASKI): inactive | Potency (HeLa): inactive | Potency (Hek293T): inactive | Potency (JEG-3): inactive | Potency (PA-1): inactive | Potency (Tov-21-G): 11.2 µM (active) | Potency (Tov112D): inactive
